# Only a selection was taken, and hits are over-represented in it overall.
# nsP2pro primary = Primary qHTS for inhibitors of NSP2Pro chikungunya virus (CHIKV). Potency, µM (top dose mostly 24.9 µM), without a hit: at the highest dose activity change, negative = inhibition, actives largely listed as inhibitors. Polyprotein P1234 (Chikungunya virus (strain S27-African prototype)), Q8JUX6. 31,000 tested, 1.1% active. FRET peptide cleavage, nsP2pro, fluorescence 1 h; note: nearly all actives have a fitted effect of over 60% in size
#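 FRET cleavage of 2.5 uM peptide 2 by 150 nM CHIKV protease domain at pH 8.0 (Tris, Tween 20). Compounds at 7 concentrations (up to 25 uM) preincubated 15 min. Fluorescence read after 1 h at room temperature.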
# CHIKV nsP2 cell = Secondary cell base assay for inhibitors of NSP2Pro Chikungunya virus (CHIKV); shares compounds with nsP2pro primary; cell-based CHIKV nsP2 protease reporter assay; Potency, µM (series often up to 51.1 µM), for the others: at the highest dose activity change, negative = inhibition, actives largely listed as inhibitors; 450 tested, 10% active; AID 1964100, 2024; note: nearly all actives have a fitted effect of over 70% in size
# NSP2 full ctr = Selectivity profile for inhibitors of NSP2Pro chikungunya virus (CHIKV): Full length NSP2 enzyme counterscreen (CHIKV-NSP2); Potency, µM (series often up to 50.7 µM), inactives show top-dose activity change, negative = inhibition, usual class: inhibitors; 410 tested, 39% active; shares compounds with nsP2pro primary; Full-length CHIKV NSP2 protease enzymatic counterscreen; note: nearly all actives have a fitted effect of over 65% in size
# Furin counter = Selectivity profile for inhibitors of NSP2Pro chikungunya virus (CHIKV): Human furin counterscreen; shares compounds with nsP2pro primary; Recombinant human furin enzymatic counterscreen, fluorogenic substrate; Potency, µM (doses to about 50.6 µM), for inactives: at the top dose activity change, negative = inhibition, actives largely listed as inhibitors; 410 tested, 6% active; AID 1964102, 2024
# NS23 peptide cs = Selectivity profile for inhibitors of NSP2Pro chikungunya virus (CHIKV): Endogenous NS2/3 peptide Counterscreen; shares compounds with nsP2pro primary; AID 1964103, 2024; 410 tested, 34% active; Purified CHIKV nsP2 protease, endogenous NS2/3 peptide cleavage; Potency, µM (doses to about 51 µM), without a hit: at the top dose activity change, negative = inhibition, most hits filed as inhibitors; note: nearly all actives have a fitted effect of over 55% in size
# Papain cs = Selectivity profile for inhibitors of NSP2Pro chikungunya virus (CHIKV): Papain Counterscreen; shares compounds with nsP2pro primary; 410 tested, 5% active; AID 1964104, 2024; Potency, µM (series often up to 51 µM), inactives show at the highest dose activity change, negative = inhibition, hits mostly inhibitors; purified papain protease activity, enzymatic inhibition
# nsP2pro confirm = Confirmatory qHTS for inhibitors of NSP2Pro chikungunya virus (CHIKV) | shares compounds with nsP2pro primary | CHIKV nsP2 protease enzymatic activity, qHTS | Potency, µM (titrated, usually from 25.5 µM), without a hit: top-dose activity change, negative = inhibition, hits mostly inhibitors | 410 tested, 43% active | AID 1964105, 2024; note: nearly all actives have a fitted effect of over 75% in size
# HCV NS3 counter = Selectivity profile for inhibitors of NSP2Pro chikungunya virus (CHIKV): NS34A-HCV Counterscreen. shares compounds with nsP2pro primary. HCV NS3/4A protease biochemical counterscreen. Potency, µM (doses to about 50.9 µM), most hits filed as inhibitors. 410 tested, 20% active; note: nearly all actives have a fitted effect of over 55% in size
# The depositor's hits bear a star; i = inactive; ? = inconclusive; [ ] = remark or other dose. Calls come from the whole dose curve. % is set by controls: 0 for no effect and ±100 for the full control effect; potency is the fitted concentration of half-maximal effect.
SMILES,nsP2pro primary,others
CC(=O)N1CCC(C(=O)N(CCCN2CCC(Cc3ccc(C(N)=O)cc3)CC2)c2ccc(C)c(Cl)c2)CC1,-20.5%,
COC(=O)[C@@]1(O)C=CC[C@@H]2[C@@]3(C)C[C@@H](c4ccoc4)OC(=O)[C@H]3CC[C@]21C,2.72µM*,CHIKV nsP2 cell=5.1%[33.5 µM];NSP2 full ctr=-23.4%[33.5 µM];Furin counter=1.8%[33.5 µM];NS23 peptide cs=3.8%[33.5 µM];Papain cs=0.9%[33.5 µM];nsP2pro confirm=?;HCV NS3 counter=i
COC(=O)N1CCCN(c2nccc(Nc3ccc(C)cc3)n2)C1,-4.4%[39.2 µM],
CC(C)COC(=O)N1[C@@H](c2ccco2)[C@@H](CO)C[C@]12CCCCNC2=O,?,CHIKV nsP2 cell=2.1%;NSP2 full ctr=-14.7%;Furin counter=-10.2%;NS23 peptide cs=?;Papain cs=-3.6%;nsP2pro confirm=-18.4%;HCV NS3 counter=?
COc1ccc(C2CC(=O)N3CN(C4CCCCC4)CSC3=C2C#N)c(OC)c1 (stereo not given),8.91µM*,CHIKV nsP2 cell=-5.3%;NSP2 full ctr=18.3µM*;Furin counter=-8.8%;NS23 peptide cs=?;Papain cs=-7.6%;nsP2pro confirm=?;HCV NS3 counter=i
Cc1ccsc1CN(C)c1ncnc2ccc(-c3ccoc3)cc12,-22.1%,
CC(C)c1noc([C@@H]2C[C@@H](O)CN2Cc2cc3ccccc3o2)n1,-3.3%[39.2 µM],
CN(C)C(=O)N1CCN(c2ccc(Cl)nn2)C(=O)C1,-20.5%[39.2 µM],
COc1ccc(CNc2nc(-c3ccco3)nn2S(=O)(=O)c2ccc3ccccc3c2)cc1OC,?,CHIKV nsP2 cell=15.5%
Cc1cc(C)nc(NC(=S)N2CCN(c3cccc(OC(F)(F)F)c3)CC2)c1,-7.1%,
CC[C@H](N)C(=O)O,-16.3%,
COc1ccc(-c2ccc(Nc3nc(-c4ccncc4)nc4ccccc34)cc2F)cc1F,2.3%,
CC(=O)O[C@@H]1CC2C(C)(C)C(=O)C=C[C@]2(C)C2CC[C@@]3(C)[C@H](c4ccoc4)OC(=O)[C@H]4O[C@]43[C@@]21C (stereo not given in full),?,CHIKV nsP2 cell=-15.2%[17.6 µM];NSP2 full ctr=?;Furin counter=-5.4%[17.3 µM];NS23 peptide cs=-26.6%[17.2 µM];Papain cs=?;nsP2pro confirm=?;HCV NS3 counter=i
Oc1ccc(CNc2ccccc2F)c2cccnc12,3.13µM*,CHIKV nsP2 cell=52.2%;NSP2 full ctr=15.4µM*;Furin counter=-16.2%;NS23 peptide cs=10.9µM*;Papain cs=-22.4%;nsP2pro confirm=1.89µM*;HCV NS3 counter=i
CC1(C)[C@H](C=C(Cl)Cl)[C@@H]1C(=O)OCc1c(F)c(F)cc(F)c1F,-4.1%,
Cc1c(Cc2ccc3ccccc3n2)c2cc(F)ccc2n1CC(=O)O,?,CHIKV nsP2 cell=-3.0%;NSP2 full ctr=45.1%;Furin counter=-8.0%;NS23 peptide cs=i;Papain cs=-17.7%;nsP2pro confirm=?;HCV NS3 counter=i
Cc1cc(-c2nnc3n2CCCCC3)c(C)n1-c1ccc(Cl)c(Cl)c1,-2.5%,
CC(=O)O[C@@H]1CC2C(C)(C)C(=O)C=C[C@]2(C)C2CC[C@]3(C)C(=CC(=O)O[C@H]3c3ccoc3)[C@@]21C (stereo not given in full),1.6%,
Cc1cc(C)nc(NC(=S)N2CCN(c3ccc(Cl)cc3[N+](=O)[O-])CC2)c1,-5.3%,
O=C1C2CC=CCC2C(=O)N1SC(Cl)(Cl)Cl (stereo not given),1.76µM*,CHIKV nsP2 cell=?;NSP2 full ctr=2.91µM*;Furin counter=-3.2%;NS23 peptide cs=5.8µM*;Papain cs=-5.2%;nsP2pro confirm=0.895µM*;HCV NS3 counter=?
Nc1nc(Nc2ccc3c(c2)CC[C@@H](N2CCCC2)CC3)nn1-c1cc2c(nn1)-c1ccccc1CCC2,68.3%,
CC(=O)Nc1ccc(CN2CC(Oc3ccc4c(c3)OCO4)C2)cc1,2.4%,

# Screening results from PubChem BioAssay.
